Data as given in PubChem BioAssay (NCI).
The panel holds about 79,000 compounds, 15% with a hit somewhere; the sample as a whole holds those more often. A number with no mark means an inactive call. The source made the active and inactive calls. Cut-off read from the data, not from the text of the source: active = growth inhibition above about 70%; inactive = the rest.

Columns and labels:
[1] = NCI Yeast Anticancer Drug Screen. Data for the rad50 strain (AID 155);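 note: 0% = growth of vehicle-only cultures of the same strain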; conditions: S. cerevisiae rad50 strain growth inhibition; at 50.0 µM; active compounds read high
Method in brief: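 Relative growth inhibition (compound vs vehicle) was measured in yeast with a defined repair-gene alteration.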

[2] = NCI Yeast Anticancer Drug Screen. Data for the mec2-1 strain (AID 157); conditions: S. cerevisiae mec2-1 strain, at 50.0 µM, active compounds read high
Method in brief: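 Readout is yeast growth inhibition, normalised to vehicle-treated controls, in the mec2-1 strain exposed to compound.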

[3] = NCI Yeast Anticancer Drug Screen. Data for the sgs1 mgt1 strain (AID 161);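 note: 0% = growth of cultures given vehicle only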; conditions: S. cerevisiae sgs1 mgt1 strain, at 50.0 µM, active compounds read high
Method in brief: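 Percent growth inhibition was derived by comparing compound-exposed mutant yeast with vehicle-exposed cultures. The strain carries alterations in DNA damage repair.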

[4] = NCI Yeast Anticancer Drug Screen. Data for the cln2 rad14 strain (AID 165);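 note: 0% = growth equal to vehicle treated cultures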; conditions: S. cerevisiae cln2 rad14 strain, at 50.0 µM, active compounds read high
Method in brief: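 Relative to vehicle controls, growth inhibition of compound-treated cln2 rad14 yeast was recorded.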

[5] = NCI Yeast Anticancer Drug Screen. Data for the bub3 strain (AID 167); conditions: S. cerevisiae bub3 mutant strain, at 50.0 µM, active compounds read high
Method in brief: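 Screening used yeast with an engineered genetic alteration affecting cell cycle control. Compound-exposed cultures were compared with vehicle cultures, and reduced growth was taken as inhibition.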

[6] = NCI Yeast Anticancer Drug Screen. Data for the mlh1 rad18 strain (AID 175); conditions: S. cerevisiae mlh1 rad18 strain growth inhibition; at 50.0 µM; active compounds read high
Method in brief: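 Test agents were incubated with a yeast strain of defined genotype (DNA damage repair defect). Inhibition of growth was derived by comparison with vehicle-exposed cultures.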

| Structure (SMILES) | growth inhibition [1] | growth inhibition [2] | growth inhibition [3] | growth inhibition [4] | growth inhibition [5] | growth inhibition [6] |
| --- | --- | --- | --- | --- | --- | --- |
| COC(=O)c1ccc(Cl)cc1OCC(=O)Nc1ccccc1 | -29.1% | -0.55% | -12.2% | -27.7% | -4.6% | -3.65% |
| CS(=O)(=O)OC[C@@H]1C2CCC(C2)[C@@H]1COS(C)(=O)=O | -8.45% | -12.8% | 1.5% | -52.8% | -3.5% | -14.2% |
| CN(C)c1ccc(/C=C/C(=O)CC(=O)/C=C/c2ccc(N(C)C)cc2)cc1 | 22.2% | 21.3% | -28.2% | -27.4% | -4.3% | 0.8% |
| COc1cc(OC)c(N=Nc2c(N)nc(N)[nH]c2=O)cc1Cl | 4.95% | 14.6% | 7.5% | -12.1% | 8.3% | -1.4% |
| O=C1O/C(=C(\Br)c2ccc([N+](=O)[O-])cc2)c2ccccc21 | 30.4% | -27.4% | 19.4% | 0.85% | -5.9% | 1.05% |
| CC(C)(C)OC(=O)N/N=C(/N)Cc1ccccc1 | -36.2% | -3.65% | -18.4% | 6.5% | 6.4% | 5.55% |
| O=S(=O)([O-])c1ccc(N=Cc2ccccc2[O-])cc1.O=S(=O)([O-])c1ccc(N=Cc2ccccc2[O-])cc1.[Co+2] | 16.6% | 2.25% | -15.2% | 23.4% | 9.25% | -9.65% |
| CCc1cccc(C(C)C)c1NC(=O)C(=O)C(C(=O)C(=O)OC)c1nc2ccccc2[nH]c1=O (stereo not given) | 5.95% | -29.1% | 8.85% | 20.2% | -9.5% | 2.9% |
| CC1=c2c(oc3cc(O)c(Nc4c(C)cc(O)cc4O)c(C)c23)=CC(=O)C1=Nc1c(C)cc(O)cc1O | 17.9% | 7.8% | 0.45% | -2.3% | -35% | 18.4% |
| CCCCCN(CCCCC)C(C)=O | 6.85% | 5.95% | 2.3% | -0.65% | -2.15% | 7.45% |
| CC(=O)Nc1cc(OC(C)=O)c(OC(C)=O)c2ccccc12 | -7.45% | -6.9% | -0.6% | -1.55% | -33.1% | 1.1% |
| CCCOC1CC(C)C(O)C(C)C1 (stereo not given) | 24.6% | -4.15% | 3.35% | -10.8% | -1.35% | 15.5% |
| O=C1C(=Cc2ccc(Cl)c(Cl)c2)C([O-])=C([P+](c2ccccc2)(c2ccccc2)c2ccccc2)C([O-])=C1[P+](c1ccccc1)(c1ccccc1)c1ccccc1 | -4.6% | -44.6% | -7.05% | 5.15% | -21.9% | -19.6% |
| Cc1c2ccn3c(=O)c4ccccc4cc3c2c(C)c2c1[nH]c1ccccc12 | 56.1% | 15.2% | 9.45% | 16.7% | 21.8% | 26.6% |
| ON=C(c1ccccc1)c1ccccc1 | -0.15% | -3.8% | -2.05% | -7.2% | -1.95% | -2.95% |
| CN(C)c1ccc(NN=C2SC(=Nc3ccccc3)C(=Nc3ccccc3)S2)cc1 | 41.5% | -17.9% | -10.2% | 18.1% | 25.2% | 8.15% |
| Cn1c(=O)c2c(nc(N)n2C)n(C)c1=O | -16.8% | -8.35% | 5.8% | -30.2% | -33.6% | -20.4% |
| Cc1ccccc1S(=O)(=O)OC1NS(=O)(=O)c2ccccc21 (stereo not given) | 15.8% | -1% | -36.9% | -15.6% | -23.3% | 2.9% |
| O=C1OC(c2cccc(C(F)(F)F)c2)c2ccc3ccccc3c21 (stereo not given) | 14.3% | -0.45% | 10.7% | 18.1% | 10.8% | 22.8% |
| COc1ccc2[nH]c(=O)cc(C)c2c1 | -5.35% | -4.1% | -1.6% | -37.7% | 18.9% | -85.3% |

| Structure (SMILES) | growth inhibition [1] | growth inhibition [2] | growth inhibition [3] | growth inhibition [4] | growth inhibition [5] | growth inhibition [6] |
| --- | --- | --- | --- | --- | --- | --- |
| O=c1c2cc([N+](=O)[O-])ccc2n2n1Cc1ccccc1CC2 | -12.8% | -0.9% | -6.5% | 21.5% | 18.5% | -16.4% |
| O=C(c1ccccc1)C(c1ccccc1)C1(O)C(=O)Nc2ccc(Br)cc21 (stereo not given) | 0.9% | 7.35% | -0.15% | 16.1% | 54.9% | 7.1% |
| Fc1ccc2nncc(SCc3ccc(Cl)cc3)c2c1 | -4.1% | 2.25% | 4% | -22.4% | 4.85% | -0.65% |
| COC1(OC)CC(CCl)OC1(OC)OC (stereo not given) | -2.45% | 0.25% | 12.7% | 1.55% | 3.15% | -4.5% |
| CCOC(=O)C(=O)c1c(C)[nH]c(C)c1C(=O)OCC | -2.15% | -4.8% | 17.1% | -23.1% | 7.3% | -9.1% |
| CN(C)c1ccc(/C=C(\C#N)c2cccc(F)c2)cc1 | -4.85% | 0.3% | 1.5% | -14.2% | 3.4% | -20.2% |
| CCN(CC)CCOc1ccc(OC)cc1 | -8.7% | -0.6% | -9.55% | -35.2% | -5.2% | -0.8% |
| CC1CCCC(C(O)CC2CC(=O)NC(=O)C2)C1O (stereo not given) | 17.4% | -3.65% | 3.5% | -29.8% | 1.7% | 4.45% |
| N#Cc1nc(-c2ccco2)oc1N | -20.8% | 1.85% | -23.2% | 3% | -10.2% | -5.8% |
| c1ccc(CN2CCCCC(Sc3ccccc3)CC2)cc1 (stereo not given) | 90.2% (active) | 93.8% (active) | 92.2% (active) | 90.5% (active) | 89.7% (active) | 90.9% (active) |
| O=C1CC(N2C(=O)C3C4CCC(O4)C3C2=O)C(=O)N1 (stereo not given) | 2.45% | 18.2% | 1.3% | -0.6% | 7.95% | 6.45% |
| CCCCCCCCCCOC(=O)Nc1cccc(O)c1 | 29.8% | 92.8% (active) | 95.4% (active) | 18.9% | 96.9% (active) | 86.5% (active) |
| C=C1C(=O)OC2CC(C)C3CC(O)OC(OCC)C3(C)CC12 (stereo not given) | 24.1% | 20.3% | 12.4% | 22.8% | 32.2% | -16.8% |
| CN(/N=C/c1cccc2cccnc12)c1ccccc1 | 8.9% | 6.3% | -0.45% | 29.4% | 14.6% | 16.7% |
| CCOC(=O)c1ccc(NC(=O)Sc2ccccc2C)cc1 | 5.55% | 12.9% | 11.3% | 7.5% | 28% | 13.6% |
| CCOc1ccc(NC(=O)C(C)O)cc1 (stereo not given) | -29.9% | -14.4% | -20.2% | 6.1% | -3.65% | -14.3% |
| O=S(=O)(O)c1ccc(N=Nc2c(O)cc(O)cc2O)cc1 | -21.9% | -6.8% | -6.95% | 17.2% | 31.8% | -18.4% |
| NC(=O)CC(N)C(=O)OCc1ccc([N+](=O)[O-])cc1 (stereo not given) | -12.7% | 0% | -3.45% | -11.2% | -5.95% | -11.3% |
| Clc1ccc(-c2ncc(-c3ccccc3)o2)c(Cl)c1 | 9.35% | -3.4% | 5.65% | -39.9% | 9.2% | 23.2% |
| Cc1nn(C(=S)S)c(C)c1N=Nc1ccc(O)cc1 | 9.3% | 10.5% | 16.9% | -16.7% | 5.35% | 18.6% |
